Common to all, as to assay: PBM binding z-score (relative to random genomic background probes); higher = stronger binding; sequences stand for … in GC…GCGATTGACAGCGTAGAATGAAGG
For experiment [1], the system named is FXR:RXRa (NR concentration 270 nM, RXRa partner concentration 90 nM). Summed up: (§1)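 Binding z-scores take random background probes as their reference. They come from custom Agilent 4×180K protein-binding microarrays incubated 1 h with ligand-free nuclear receptor dimers, with antibodies against each partner (one per run) detecting binding. Scanned fluorescence was regression-normalized.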

For experiment [2], the system named is LXRa:RXRa (NR concentration 270 nM, RXRa partner concentration 90 nM). The essentials: as §1
For experiment [3], the system named is LXRa homodimer (NR concentration 270 nM). The essentials: as §1
The subject of experiment [4] is LXRb:RXRa (NR concentration 270 nM, RXRa partner concentration 90 nM). The essentials:
as §1

For experiment [5], the system named is LXRb homodimer (NR concentration 270 nM). Summed up:
as §1

For experiment [6], the system named is PPARa:RXRa (NR concentration 270 nM, RXRa partner concentration 90 nM). The essentials: as §1
The test system of experiment [7] is PPARg:RXRa (NR concentration 180 nM, RXRa partner concentration 90 nM). Summed up:
as §1

The test system of experiment [8] is PPARg:RXRa 270nM:90nM, anti-RXR (NR concentration 270 nM, RXRa partner concentration 90 nM). The essentials:
as §1

The subject of experiment [9] is PPARg:RXRa 30nM:10nM, anti-RXR (NR concentration 30 nM, RXRa partner concentration 10 nM). The essentials: as §1
Experiment [10] relates to PPARg:RXRa 90nM:30nM, anti-RXR (NR concentration 90 nM, RXRa partner concentration 30 nM). The essentials: as §1
Experiment [11] relates to PPARg:RXRa DBDmut IVT, anti-RXR (DBD mutation: RXRa K156A/R161A, NR concentration 270 nM, RXRa partner concentration 90 nM). The essentials:
as §1

The subject of experiment [12] is PPARg:RXRa IVT, anti-PPARg (NR concentration 270 nM, RXRa partner concentration 90 nM). Summed up:
as §1

In experiment [13] the test system is PPARg DBDmut:RXRa IVT, anti-PPARg (DBD mutation: PPARg1 K132A/R137A, NR concentration 270 nM, RXRa partner concentration 90 nM). Summed up: as §1
Experiment [14] has as its system PPARg DBDmut IVT, anti-PPARg (DBD mutation: PPARg1 K132A/R137A, NR concentration 270 nM). Summed up:
as §1

For experiment [15], the system named is PPARg homodimer (NR concentration 180 nM). The essentials: as §1
Experiment [16] deals with PXR:RXRa (NR concentration 270 nM, RXRa partner concentration 90 nM). Summed up:
as §1

The subject of experiment [17] is PXR homodimer (NR concentration 270 nM). The essentials:
as §1

Experiment [18] concerns RARa:RXR (NR concentration 270 nM, RXRa partner concentration 90 nM). The essentials:
as §1

The test system of experiment [19] is RARa homodimer (NR concentration 270 nM). Summed up: as §1
The test system of experiment [20] is RARb:RXRa (NR concentration 270 nM, RXRa partner concentration 90 nM). The essentials: as §1

Regarding ATCTCTAGGTAAAGATAGTTCCGTGAATGCAAAT, the PBM binding z-score is 0.0722 in [1]; -0.0482 in experiment [2]; 0.14 in experiment [3]; -0.171 in [4]; 0.352 in experiment [5]; 0.22 in experiment [6]. Further, the PBM binding z-score in experiment [7] came to 0.326; in experiment [8] it was 0.273; in [9], 0.172; in experiment [10], 0.366; in experiment [11], 1.2; in experiment [12], 1.52. The PBM binding z-score in [13] was 1.55; in experiment [14] it was 0.949; in experiment [15], 0.486; in experiment [16], -0.0332; in experiment [17] it was 0.339; in experiment [18], 0.23. The PBM binding z-score is 0.96 in experiment [19] and -0.0284 in experiment [20].
On to ATATGTAGGTTACATCCGGGTTATTCAGGCTATG, for which the PBM binding z-score in experiment [1] was determined as 0.937; in [2], 3.18; in experiment [3], 0.529; in experiment [4], 1.71; in [5], 0.53; in experiment [6], 3.59. In addition, the PBM binding z-score in experiment [7] worked out at 5.15; in experiment [8], 4.27; in experiment [9] it was 2; in experiment [10], 3.64; in [11], 7.44; in [12], 7.16. Besides, the PBM binding z-score in experiment [13] stood at 4.04; in [14], 2.37; in experiment [15] it was 3.3; in [16] it was 1.2; in experiment [17], 0.531; in experiment [18], 1.57. Also, the figures for the PBM binding z-score in [19] and in [20] were 0.67 and 1.35, respectively.
Turning to ACTATTAGTTGACTAAGGGCAACCGATACGACGC, the PBM binding z-score in [1] was 0.232; in [2], 0.474; in experiment [3], 0.168; in experiment [4], 0.518; in experiment [5], 0.478; in experiment [6], 0.573. The PBM binding z-score in experiment [7] came to 1.06; in experiment [8], 0.728; in experiment [9] it was 0.0857; in [10] it was 0.518; in experiment [11], 0.0727; in [12], 0.783. Further, the PBM binding z-score in experiment [13] worked out at 0.688; in experiment [14], 0.819; in experiment [15] it was 0.638; in experiment [16], 0.652; in experiment [17] it was 0.92; in experiment [18] it was 0.766. In addition, the PBM binding z-score in experiment [19] worked out at 0.98; in [20], 1.53.
As for CCTAGCAGGCCAATCTGGCTCACTCAAGGCTTGA, the PBM binding z-score in experiment [1] is -0.716; in experiment [2], -0.911; in experiment [3] it was -0.459; in [4] it was -0.999; in experiment [5] it was -0.737; in experiment [6] it was -0.434. In addition, the PBM binding z-score in [7] is -0.54; in experiment [8], -0.642; in experiment [9] it was -0.916; in [10], -1.12; in [11], 1.35; in experiment [12], 0.117. Further, the PBM binding z-score is -2.07 in experiment [13]; -1.06 in experiment [14]; -0.294 in [15]; -0.913 in experiment [16]; -1.16 in experiment [17]; -0.795 in [18]. Besides, the values for the PBM binding z-score in experiment [19] and in experiment [20] were -0.522 and -0.16, respectively.
Turning to TCATATAGGTAAATGCTAGGTGAAAGTTCGATCT, the PBM binding z-score in [1] is 1.23; in experiment [2], 1.18; in [3], 0.931; in [4] it was 1.27; in experiment [5] it was -0.0844; in experiment [6], 2.74. Also, the PBM binding z-score in [7] was found to be 3.2; in experiment [8] it was 4.57; in [9] it was 4.77; in experiment [10], 4.78; in experiment [11], 3.99; in [12] it was 3.4. Also, the PBM binding z-score came out at 1.55 in experiment [13]; 1.1 in experiment [14]; 1.29 in [15]; 1.17 in experiment [16]; 0.91 in [17]; 1.61 in [18]. For the same sequence, the PBM binding z-score in experiment [19] came out at 1.71; in experiment [20], 0.871.
With AGAACGAGGGCAATGAGCTGATAGCACGGGTGGC, the PBM binding z-score is 0.394 in experiment [1]; 0.368 in experiment [2]; -0.433 in experiment [3]; -0.35 in experiment [4]; -0.559 in experiment [5]; 1.4 in experiment [6]. For the same sequence, the PBM binding z-score in experiment [7] is 1.29; in [8] it was 0.822; in [9], -0.0771; in experiment [10], 0.27; in experiment [11], 3.25; in experiment [12] it was 2.14. In addition, the PBM binding z-score was 0.548 in experiment [13]; -0.351 in [14]; -0.0817 in experiment [15]; 0.131 in [16]; 0.0255 in [17]; 0.176 in experiment [18]. The figures for the PBM binding z-score in experiment [19] and in [20] were -0.301 and 2, respectively.
CCTTACGGGTCACTCCAGGTTAAAGCATCGGAGT: the PBM binding z-score in experiment [1] was 5.18; in experiment [2], 7.96; in experiment [3], 2.58; in experiment [4], 5.93; in [5], 0.173; in experiment [6], 4.59. The PBM binding z-score amounted to 3.59 in experiment [7]; 4.06 in experiment [8]; 1.02 in experiment [9]; 2.86 in experiment [10]; 2.31 in experiment [11]; 3.73 in experiment [12]. In addition, the PBM binding z-score in experiment [13] was -0.0185; in [14] it was -0.224; in experiment [15], 2.3; in experiment [16], 5.3; in experiment [17] it was 0.114; in [18] it was 4.1. In addition, the PBM binding z-score in [19] is 0.271; in experiment [20] it was 3.67.

Values taken from the supplement of paper PMC6555819.
